Most compounds without a hit are left out; they make up all but 11% or so of the library.
CBFb-RUNX1 inh – CBF-beta/RUNX1 interaction disruption. Q01196+Q13951. AlphaScreen CBFb-His/RUNX1-biotin binding, biochemical. Potency, µM (titrated, usually from 59.8 µM), hits mostly inhibitors. 230,000 tested, under 10 active
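AlphaScreen proximity signal reports loss of binding between His-tagged CBF-beta and biotin-labelled RUNX1, each at 30 nM. Proteins are pre-associated for 20 minutes, compounds added for 15 minutes, then beads for 90 minutes, all at ambient temperature.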
ALDH1A1 inh – blocks purified human ALDH1A1 activity | P00352 | Purified ALDH1A1, NADH fluorescence, propionaldehyde substrate | Potency, µM (highest dose often 75.3 µM), most hits filed as inhibitors | 220,000 compounds, 7.3% hits | AID 1030; active means well fitted inhibition curve with a large enough effect, not every such curve was filed as active; inconclusive means small, poorly fitted or top-dose-only effect, or another doubt; inactive means no such curve, though single readings can be large or run the other way
HTT ATP protect – protects HTT-Q103 PC12 cells, measured by ATP. PC12 HTT-Q103 induced, cytoprotection, ATP luminescence, 40 h. Potency, µM (highest dose often 56.4 µM), actives largely listed as activators. 230,000 compounds, 0.14% hits. AID 1471; further: nearly all actives have a fitted effect of over 45% in size
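Cells were plated at 1500 per well in phenol red-free DMEM with 5% equine and 5% calf serum. Tebufenozide (100 nM final) and compounds were added, then ATPlite reagent, and luminescence was read.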
HttQ103 aggreg – mutant huntingtin aggregation inhibition; PC12 HttQ103-GFP aggregates, Acumen cytometry, 40 h; Potency, µM (doses to about 46.1 µM), actives largely listed as inhibitors; 220,000 compounds, 1.1% hits; further: nearly all actives have a fitted effect of over 60% in size
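PC12 cells with ecdysone-inducible HTT exon1 Q103-GFP, induced by 100 nM tebufenozide, given compounds in a concentration series. GFP aggregates (1–25 um, 6 SD above background) counted in lysates by laser-scanning cytometry, 488 nm excitation.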
PNC assembly inh – blocks assembly of the perinucleolar compartment; PC3M PTB-GFP, PNC prevalence imaging, 16 h; hits give low values; activity change (PNC), negative = inhibition, % at 10 µM; 140,000 compounds, 3.1% hits;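 active means readout at or below -70, meaning at least 70% loss of cells showing the perinucleolar compartment, a nuclear body marking cancer cells; inconclusive means readout between -30 and a set limit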
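Compounds are pinned in duplicate onto adhered PC3M cells stably expressing GFP-tagged PTB and incubated 16 h at 37 C. Cells are then fixed, nuclei stained with Hoechst, and PNC-positive cells counted.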
HPGD inh – blocks human HPGD enzyme activity; purified HPGD, NADH fluorescence kinetic, PGE2 substrate; Potency, µM, hits mostly inhibitors; 150,000 compounds, 4.3% hits; P15428; active means well fitted inhibition curve with a large enough effect, not every such curve was filed as active; inconclusive means small, poorly fitted or top-dose-only effect, or another doubt; inactive means no such curve, though single readings can be large or run the other way
Target sequence (P15428 whole entry, looked up): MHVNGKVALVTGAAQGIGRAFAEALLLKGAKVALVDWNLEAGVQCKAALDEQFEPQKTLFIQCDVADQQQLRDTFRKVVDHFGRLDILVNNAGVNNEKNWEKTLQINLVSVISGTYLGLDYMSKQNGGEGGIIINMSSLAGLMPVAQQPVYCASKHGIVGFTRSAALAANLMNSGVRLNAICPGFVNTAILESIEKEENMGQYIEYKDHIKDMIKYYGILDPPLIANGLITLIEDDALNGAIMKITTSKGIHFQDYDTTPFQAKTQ
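NADH formation kinetics: reaction with 30 uM PGE2 and 1 mM NAD+ (final), 20 nM enzyme, Tris-HCl pH 8 with Tween 20, after 15 min compound preincubation at room temperature. Fluorescence change, last versus first of five reads.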
A number is an active result; - = inactive; ? = inconclusive; . = no result shown; [ ] = dose if it differs, or a comment. Unless noted, the call rests on the fitted dose curve; in most records, active means well fitted curve in the direction sought with a large enough effect; inconclusive means small, poorly fitted or top-dose-only effect, or another doubt; inactive means no such curve, though single readings can be large; an effect the other way counts as inactive or inconclusive.

SMILES	CBFb-RUNX1 inh	ALDH1A1 inh	HTT ATP protect	HttQ103 aggreg	PNC assembly inh	HPGD inh
CC1CCCCN1c1nnc(N)s1 (configuration not stated)	-	?	-[0.074 µM]	-	-	?
COC(=O)/C=C/C(=O)Nc1ccc(O)c(Cl)c1	-	13µM	.	-	-	-
COCCn1c(=O)c(-c2cccc(C#N)c2)nc2cnc(OCc3ccccc3)nc21	.	?	-	.	.	.
COC(=O)c1ccc(C(NC(=O)c2cccnc2)NC(=O)c2cccnc2)cc1	-	-	-	-	.	.
CC(=O)Nc1cc(OC(C)=O)c2nonc2c1OC(C)=O	.	-	-	7.08µM	-	-
CCOC(=O)NC(O)C(=O)c1cccs1 (configuration not stated)	-	-	-	-	?	-
N#CC1=C(N)OC2=C(CN(Cc3ccccc3)C/C2=C\c2cccnc2)C1c1cccnc1 (configuration not stated)	-	1.3µM	-[10 µM]	?	-	-
CC(C)C(=O)NC(=S)/C=C1/N(C)c2ccccc2C1(C)C	-	8.9µM	-	?	.	.
CSc1nc(N)nc(SC2C=CCCC2)c1C#N (configuration not stated)	-	12.6µM	-	-	-	-
Cc1ccc(S(=O)(=O)N/N=C/c2ccc(OS(=O)(=O)c3ccc(C)c([N+](=O)[O-])c3)cc2)cc1	-	5µM	-	-	?	-
O=C(CSc1ncccn1)N1CCN(S(=O)(=O)c2ccccc2)CC1	-	.	-[10 µM]	-[9.22 µM]	.	.
O=C1C[C@H]2OCC=C3CN4CC[C@@]5(C(=O)O)[C@H](N1)C2[C@H]3C[C@H]45 (some centres not stated)	.	-[13.5 µM]	.	.	.	-
O=C(O)c1ccc(NS(=O)(=O)c2ccc3nnn(O)c3c2)cc1	-	-	-	-	-107	-
CCC(c1nnnn1C1CCCC1)N1CCN(Cc2ccccc2)CC1 (configuration not stated)	-	14µM	-[10 µM]	-	?	-
O=C(COc1ccccc1)NNC1=NS(=O)(=O)c2ccccc21	-	-	-	-	.	.
CC1CCC(C(C)C)C2=C1C(C#N)(C#N)C(C#N)(C#N)C(c1ccccc1)N2 (configuration not stated)	-	10µM	-	-	-	-
COc1ccc2ccccc2c1C1CC(=O)N2CN(Cc3ccco3)CSC2=C1C#N (configuration not stated)	-	22µM	-	-	-	7.9µM
CN(C)Cc1ccccc1-c1cncnc1Nc1ccccc1	.	?	-	.	.	.
COc1ccc(C2Nc3ccccc3C(=O)N2c2ccc(C)cc2)cc1Cn1cc([N+](=O)[O-])cn1 (configuration not stated)	-	28µM	-	-	-	-
O=C(CCCCCN1C(=O)c2ccccc2C1=O)Nc1ccc(S(=O)(=O)N2CCCCC2)cc1	-	-	-	-	-	-
Nc1nonc1C(=O)NC(c1ccccc1)c1ccccc1	-	14.1µM	-	-	-	-
COc1cc(CC(=O)OCC(=O)Nc2ccc(S(=O)(=O)N3CCCC3)cc2)cc(OC)c1OC	-	20µM	-	-	-	-
CC1CCC2C(=O)N3C(CCC(C)[C@@H]3c3ccc(Br)cc3)C(=O)N2C1c1ccc(Br)cc1 (some centres not stated)	-[13.1 µM]	-[13.5 µM]	-[10 µM]	.	.	.
COCC(=O)Nc1ccc(N(C)C)cc1	-	-	-	-	-81	?
COc1ccc(N2C(=O)[C@@H]3[C@H](C2=O)[C@H](C(=O)c2ccc(OC(C)=O)cc2)N2N=CC=C[C@@H]32)cc1	-	?	.	-	-	-
SMILES	CBFb-RUNX1 inh	ALDH1A1 inh	HTT ATP protect	HttQ103 aggreg	PNC assembly inh	HPGD inh
CCCCCCN1C=CC(=C2C(=O)c3ccccc3C2=O)C=C1	-	-	-[10 µM]	-[9.22 µM]	.	.
CCN(CC)S(=O)(=O)c1cccc(-c2nnc(SCC(=O)NCCC3=CCCCC3)n2N)c1	-	?	-	-	-	-
COc1ccccc1NC(=O)Cn1nc(C(F)(F)F)c2c1CCCC2	-	-	-[10 µM]	-	-	-
C=CCSC1=C(C#N)C(c2ccc(OCC)cc2)CC(=O)N1 (configuration not stated)	-	?	-	-	-	-
O=C(C[n+]1ccc(C(=O)N/N=C/c2ccc(Br)cc2)cc1)c1ccccc1	-	-	-	-	-	-
CCc1c(-c2n[nH]c(=S)n2Cc2ccccc2)csc1C	-	10µM	.	-	?	16µM
OC[C@H]1NC[C@H](O)[C@@H](O)[C@H]1O	-	-	-	.	.	-
COc1ccc(N)c2c1C(=O)c1ccccc1C2=O	?	?	-[10 µM]	-	-	-
O=C(NC(=S)N1CCN(Cc2ccccc2)CC1)c1cccnc1	-	-	-[10 µM]	-[9.22 µM]	.	.
COc1ccccc1NNC(=O)c1cccnc1Oc1ccccc1	-	14.1µM	-[10 µM]	-[9.22 µM]	.	.
CC(C)c1ccc(NC(=S)NNC(=O)c2cccs2)cc1	-	20µM	-[10 µM]	-	.	.
CCCc1[nH]n(-c2ccc([N+](=O)[O-])cc2)c(=O)c1C=NCCc1ccc(OC)c(OC)c1	-	1.8µM	-[10 µM]	-[9.22 µM]	.	.
Cc1ccc(S(=O)(=O)Nc2ccc(N3CCOCC3)cc2)cc1[N+](=O)[O-]	-	?	-	-	.	.
C=C/C1=C/Cc2ccccc2[C@H](C[N+](=O)[O-])C(C(C)=O)(C(=O)OC)C1 (some centres not stated)	-	-	-	.	.	-
CC(=O)NCCc1c(Cc2ccccc2)[nH]c2ccccc12	-	-	?	.	.	14.1µM
O=C1c2ccccc2-c2nc3ccccc3nc21	-	12.6µM	-	-	?	-
CCNS(=O)(=O)c1cccc(C(=O)c2c(C)cc3ccccn23)c1	-	-	-[10 µM]	-	-90	-
O=C(c1cn(-c2ccccc2)nc1-c1cccs1)N1CCOCC1	-	-	-	-	-	-
COc1ccccc1-n1c(SCC(N)=O)nnc1-c1ccc(S(=O)(=O)N2CCCCC2)cc1	-	4.47µM	-	-	-	-
